# Measurements published in ChEMBL document CHEMBL3988442, “University of Dundee, Small-Polar-MMV Screening Library” (2021).
# For part of these data: Potency and affinity values are given separately.
# Tests used:
# Design in all cases: scale not given: direction of the effect not stated beside the values
# [1] = target: Protein translocase subunit SecA (Escherichia coli (strain K12)) (UniProt P10408); experiment: Assay to Identify E. coli SecA ATPase Inhibitors; format: functional; conditions: 30 µM
# [2] = target: T1, Ubiquitin-activating enzyme e1, putative (Leishmania donovani (strain BPK282A1)) (UniProt E9BSI1); experiment: Leishmania donovani Ubiquitin Activating Enzyme (LdE1); format: functional; conditions: 30 µM
# T1 sequence (whole entry): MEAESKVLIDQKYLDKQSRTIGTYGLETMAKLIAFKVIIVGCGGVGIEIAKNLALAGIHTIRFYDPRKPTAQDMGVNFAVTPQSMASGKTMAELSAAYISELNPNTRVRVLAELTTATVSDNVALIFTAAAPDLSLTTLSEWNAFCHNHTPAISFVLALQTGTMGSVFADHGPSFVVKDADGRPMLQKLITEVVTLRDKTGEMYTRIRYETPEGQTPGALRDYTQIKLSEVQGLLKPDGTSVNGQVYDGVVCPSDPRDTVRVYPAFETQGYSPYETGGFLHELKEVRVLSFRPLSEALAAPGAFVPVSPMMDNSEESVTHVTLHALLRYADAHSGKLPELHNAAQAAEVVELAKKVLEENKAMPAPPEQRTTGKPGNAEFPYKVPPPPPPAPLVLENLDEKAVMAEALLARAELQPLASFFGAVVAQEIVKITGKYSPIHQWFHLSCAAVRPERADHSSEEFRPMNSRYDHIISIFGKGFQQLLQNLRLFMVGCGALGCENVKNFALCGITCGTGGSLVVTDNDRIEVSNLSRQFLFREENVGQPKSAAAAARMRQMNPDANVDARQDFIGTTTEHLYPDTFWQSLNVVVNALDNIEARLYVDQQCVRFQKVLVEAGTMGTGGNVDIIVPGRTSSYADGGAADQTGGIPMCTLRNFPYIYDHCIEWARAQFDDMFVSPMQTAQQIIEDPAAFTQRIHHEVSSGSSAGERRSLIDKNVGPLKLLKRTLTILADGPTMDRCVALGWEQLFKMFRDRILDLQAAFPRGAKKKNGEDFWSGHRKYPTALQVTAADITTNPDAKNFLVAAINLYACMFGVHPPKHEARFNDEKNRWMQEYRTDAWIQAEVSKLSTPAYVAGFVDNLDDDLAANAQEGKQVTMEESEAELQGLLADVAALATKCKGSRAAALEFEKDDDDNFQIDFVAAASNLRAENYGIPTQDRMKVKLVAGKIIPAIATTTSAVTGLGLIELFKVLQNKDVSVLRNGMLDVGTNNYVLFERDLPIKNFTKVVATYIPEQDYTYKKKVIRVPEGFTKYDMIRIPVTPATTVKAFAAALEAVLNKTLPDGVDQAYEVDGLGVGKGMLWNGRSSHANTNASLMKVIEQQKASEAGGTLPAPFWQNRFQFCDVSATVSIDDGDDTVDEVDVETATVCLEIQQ
# [3] = target: AMP-activated protein kinase, AMPK (Homo sapiens) (UniProt P54646+O43741+P54619+Q9UGJ0+Q9Y478+Q13131+Q9UGI9); experiment: AMP-dependent Kinase enzyme assay. An in vitro enzyme assay that detects ADP turnover that is directly proportional to AMPK activity. This uses naive AMPK that is activated during the assay with MK-8722; format: functional; conditions: 30 µM
# [4] = target: Sialic acid-binding Ig-like lectin 9 (Homo sapiens) (UniProt Q9Y336); experiment: Hs-Siglec9 ALPHAscreen SOP 20170721; conditions: 10 µM
# Trypanosoma cruzi = experiment: Trypanosoma cruzi phosphomannomutase and mannose-1-phosphate guanylyltransferase assay; format: functional; conditions: 10 µM
# [5] = target: T2, Arginase-2, mitochondrial (Homo sapiens) (UniProt P78540); experiment: in vitro enzyme assay to detect the production of urea directly proportional to the activity of Arginase II; format: functional; conditions: 33.3 µM; note: in the data most compounds retested in dose-response had high values
# T2 sequence (whole entry): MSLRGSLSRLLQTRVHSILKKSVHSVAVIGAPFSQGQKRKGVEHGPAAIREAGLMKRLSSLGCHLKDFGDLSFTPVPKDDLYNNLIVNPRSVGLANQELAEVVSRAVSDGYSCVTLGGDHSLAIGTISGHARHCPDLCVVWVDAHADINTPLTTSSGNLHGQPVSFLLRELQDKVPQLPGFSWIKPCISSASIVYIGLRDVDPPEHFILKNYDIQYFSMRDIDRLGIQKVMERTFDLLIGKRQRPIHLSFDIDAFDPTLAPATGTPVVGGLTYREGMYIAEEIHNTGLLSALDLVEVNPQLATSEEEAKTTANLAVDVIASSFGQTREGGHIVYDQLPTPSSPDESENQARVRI
# [6] = target: T3, Proteasome subunit beta (Trypanosoma cruzi) (UniProt O96673); experiment: Trypanosoma cruzi proteasome chymotrypsin-like activity (TcProtChymo) assay.; note: in the data most compounds retested in dose-response had high values; format: functional; conditions: 9.37 µM
# T3 sequence (whole entry): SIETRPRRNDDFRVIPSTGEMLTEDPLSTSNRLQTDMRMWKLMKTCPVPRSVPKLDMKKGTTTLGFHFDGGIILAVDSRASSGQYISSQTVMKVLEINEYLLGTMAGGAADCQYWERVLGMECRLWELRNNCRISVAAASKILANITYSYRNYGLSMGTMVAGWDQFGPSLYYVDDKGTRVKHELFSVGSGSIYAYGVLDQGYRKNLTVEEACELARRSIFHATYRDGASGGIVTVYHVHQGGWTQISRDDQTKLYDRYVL
# Homo sapiens = organism: Homo sapiens; experiment: To identify inhibition of the IFN signalling (Jak-Stat) pathway via expression of an eGFP reporter gene under the control of an IFN-stimulated response element (ISRE) containing MxA promoter.; format: functional; conditions: 30 µM
# [7] = target: T4, Tyrosyl-tRNA synthetase, putative (Trypanosoma cruzi (strain CL Brener)) (UniProt Q4DSP6); experiment: Trypanosoma cruzi tyrosyl tRNA synthetase (TcYRS) _High Tyrosine SOP; format: functional; conditions: 30 µM; note: in the data most compounds retested in dose-response had high values
# T4 sequence (whole entry): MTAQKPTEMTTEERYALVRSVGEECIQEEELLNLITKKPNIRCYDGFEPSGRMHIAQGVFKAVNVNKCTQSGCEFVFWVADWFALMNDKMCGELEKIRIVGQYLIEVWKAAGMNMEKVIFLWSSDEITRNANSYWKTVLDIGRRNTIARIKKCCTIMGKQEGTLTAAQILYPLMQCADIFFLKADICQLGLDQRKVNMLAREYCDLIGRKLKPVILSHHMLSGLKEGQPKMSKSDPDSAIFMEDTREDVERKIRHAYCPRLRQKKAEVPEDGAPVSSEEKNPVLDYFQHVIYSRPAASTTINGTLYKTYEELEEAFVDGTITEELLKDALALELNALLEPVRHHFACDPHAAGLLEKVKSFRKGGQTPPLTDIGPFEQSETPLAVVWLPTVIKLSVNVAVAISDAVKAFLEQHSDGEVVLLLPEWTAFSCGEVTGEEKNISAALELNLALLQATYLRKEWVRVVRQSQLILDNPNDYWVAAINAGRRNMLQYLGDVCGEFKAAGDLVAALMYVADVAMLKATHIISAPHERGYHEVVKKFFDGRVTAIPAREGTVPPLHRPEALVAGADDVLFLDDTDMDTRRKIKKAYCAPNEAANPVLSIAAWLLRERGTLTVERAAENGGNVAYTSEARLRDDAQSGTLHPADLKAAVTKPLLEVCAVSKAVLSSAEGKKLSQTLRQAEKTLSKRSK
# [8] = target: T4, Tyrosyl-tRNA synthetase, putative (Trypanosoma cruzi (strain CL Brener)); experiment: Trypanosoma cruzi tyrosyl tRNA synthetase (TcYRS) SOP; format: functional; conditions: 30 µM
# [9] = target: Chromo domain-containing protein 1 (Saccharomyces cerevisiae (strain ATCC 204508 / S288c) (Baker's yeast)) (UniProt P32657); experiment: ScCHD-1 Enzyme Inhibition Assay; format: functional; conditions: 30 µM; note: in the data most compounds retested in dose-response had high values
# Chain of Chromo domain-containing protein 1 (Saccharomyces cerevisiae (strain ATCC 204508 / S288c) (Baker's yeast)) (P32657 whole entry, the tested form may be a part): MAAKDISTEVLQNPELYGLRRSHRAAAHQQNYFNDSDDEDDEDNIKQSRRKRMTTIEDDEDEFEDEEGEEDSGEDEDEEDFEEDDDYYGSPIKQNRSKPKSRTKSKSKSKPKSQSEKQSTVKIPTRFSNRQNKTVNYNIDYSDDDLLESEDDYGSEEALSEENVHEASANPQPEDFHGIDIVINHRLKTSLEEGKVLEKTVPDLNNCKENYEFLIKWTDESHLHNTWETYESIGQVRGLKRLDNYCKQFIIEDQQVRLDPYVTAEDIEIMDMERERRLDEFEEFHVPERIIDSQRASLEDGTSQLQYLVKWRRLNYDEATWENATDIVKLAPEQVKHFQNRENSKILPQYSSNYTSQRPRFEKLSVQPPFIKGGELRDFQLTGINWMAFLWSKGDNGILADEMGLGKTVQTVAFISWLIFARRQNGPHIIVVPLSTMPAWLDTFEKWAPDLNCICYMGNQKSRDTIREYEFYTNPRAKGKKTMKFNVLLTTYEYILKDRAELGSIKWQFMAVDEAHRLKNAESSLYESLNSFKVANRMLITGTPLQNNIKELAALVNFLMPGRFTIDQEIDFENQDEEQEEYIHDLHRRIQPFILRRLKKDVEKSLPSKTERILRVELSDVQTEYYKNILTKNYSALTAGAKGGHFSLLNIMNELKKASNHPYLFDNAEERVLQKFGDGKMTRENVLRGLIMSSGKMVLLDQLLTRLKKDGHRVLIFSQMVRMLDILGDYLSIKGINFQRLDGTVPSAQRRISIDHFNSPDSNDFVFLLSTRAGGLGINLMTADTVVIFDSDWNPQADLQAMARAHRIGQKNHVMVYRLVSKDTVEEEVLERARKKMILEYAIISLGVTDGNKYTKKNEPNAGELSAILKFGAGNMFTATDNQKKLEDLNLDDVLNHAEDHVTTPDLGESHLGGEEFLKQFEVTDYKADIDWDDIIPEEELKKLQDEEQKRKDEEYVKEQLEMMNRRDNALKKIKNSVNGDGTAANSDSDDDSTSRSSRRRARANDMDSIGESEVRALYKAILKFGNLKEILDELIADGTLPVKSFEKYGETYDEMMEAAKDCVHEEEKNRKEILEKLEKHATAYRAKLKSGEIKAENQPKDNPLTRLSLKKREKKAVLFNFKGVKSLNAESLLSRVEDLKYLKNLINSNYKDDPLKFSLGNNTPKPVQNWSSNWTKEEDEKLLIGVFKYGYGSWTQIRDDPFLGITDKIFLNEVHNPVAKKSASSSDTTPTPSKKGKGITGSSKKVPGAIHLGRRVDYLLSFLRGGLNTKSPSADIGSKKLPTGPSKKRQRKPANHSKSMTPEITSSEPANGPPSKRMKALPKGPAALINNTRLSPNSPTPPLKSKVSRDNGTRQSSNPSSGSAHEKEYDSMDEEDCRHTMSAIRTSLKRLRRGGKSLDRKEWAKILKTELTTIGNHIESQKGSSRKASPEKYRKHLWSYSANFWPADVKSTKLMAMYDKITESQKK
# Chain of Protein translocase subunit SecA (Escherichia coli (strain K12)) (P10408 whole entry): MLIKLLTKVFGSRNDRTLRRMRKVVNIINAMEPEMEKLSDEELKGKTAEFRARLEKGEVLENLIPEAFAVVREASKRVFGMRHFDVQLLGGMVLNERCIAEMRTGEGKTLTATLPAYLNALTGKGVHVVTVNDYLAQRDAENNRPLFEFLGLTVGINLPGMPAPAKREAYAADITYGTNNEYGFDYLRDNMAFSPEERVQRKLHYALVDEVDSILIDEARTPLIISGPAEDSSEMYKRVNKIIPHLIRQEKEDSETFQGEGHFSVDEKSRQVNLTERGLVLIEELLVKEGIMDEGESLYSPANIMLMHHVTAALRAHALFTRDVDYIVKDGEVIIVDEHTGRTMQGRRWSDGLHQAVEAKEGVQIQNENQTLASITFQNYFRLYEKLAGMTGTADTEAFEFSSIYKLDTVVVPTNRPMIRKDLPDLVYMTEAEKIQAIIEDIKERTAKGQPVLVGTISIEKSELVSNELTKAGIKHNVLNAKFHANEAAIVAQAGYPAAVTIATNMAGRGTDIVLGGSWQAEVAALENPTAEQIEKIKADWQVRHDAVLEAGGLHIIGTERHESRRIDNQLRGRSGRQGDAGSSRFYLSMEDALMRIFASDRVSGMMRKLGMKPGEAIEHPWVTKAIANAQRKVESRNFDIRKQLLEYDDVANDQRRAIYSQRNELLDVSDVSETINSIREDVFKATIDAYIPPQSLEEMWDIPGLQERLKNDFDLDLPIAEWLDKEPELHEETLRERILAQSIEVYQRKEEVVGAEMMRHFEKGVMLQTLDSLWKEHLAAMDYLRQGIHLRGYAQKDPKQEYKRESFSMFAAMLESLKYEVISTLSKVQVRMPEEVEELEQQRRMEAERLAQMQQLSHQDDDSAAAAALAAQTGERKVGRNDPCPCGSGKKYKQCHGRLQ
# Chain of Sialic acid-binding Ig-like lectin 9 (Homo sapiens) (Q9Y336 whole entry): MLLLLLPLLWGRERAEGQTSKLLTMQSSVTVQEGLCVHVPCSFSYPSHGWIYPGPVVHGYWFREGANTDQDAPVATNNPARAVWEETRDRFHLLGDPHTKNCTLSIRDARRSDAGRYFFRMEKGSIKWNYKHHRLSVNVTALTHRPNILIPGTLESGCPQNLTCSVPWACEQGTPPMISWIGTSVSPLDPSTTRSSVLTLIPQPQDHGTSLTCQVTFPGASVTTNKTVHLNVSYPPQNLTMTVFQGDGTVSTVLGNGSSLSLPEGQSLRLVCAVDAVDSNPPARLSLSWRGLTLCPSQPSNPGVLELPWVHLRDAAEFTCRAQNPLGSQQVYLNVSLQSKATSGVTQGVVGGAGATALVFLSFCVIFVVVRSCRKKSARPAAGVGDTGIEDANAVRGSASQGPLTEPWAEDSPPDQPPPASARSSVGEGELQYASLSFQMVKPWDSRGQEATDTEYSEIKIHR
SMILES,Percent Effect [1],Percent Effect [2],Percent Effect [3],Percent Effect [4],Percent Effect (Trypanosoma cruzi),Percent Effect [5],Percent Effect [6],Percent Effect (Homo sapiens),Percent Effect [7],Percent Effect [8],Percent Effect [9]
O=C1NC2(CCN(C(=O)Cc3ccsc3)CC2)CC1c1ccncc1 (stereo unspecified),2.65%,10.4%,2.31%,-7.01%,-7.99%,16.1%,11.1%,5.79%,6.35%,14.1%,-9.26%
CN(CCCNc1cc(N2CCCC2CO)ncn1)S(C)(=O)=O (stereo unspecified),-2.02%,8.22%,-20.8%,7.67%,-1.96%,1.82%,16.3%,8.58%,2.15%,7.5%,-5.59%
O=C(c1cnn(-c2ccccc2F)c1)N1CCN(CCO)CC1,-0.313%,2.67%,-3.7%,3.26%,5.36%,16.1%,0.698%,-20%,-0.546%,3.7%,-1.23%
COc1c(C)cnc(CSc2nnc(C)s2)c1C,-4.15%,5.33%,-1.7%,12.8%,6.33%,8.33%,4.53%,6.59%,1.64%,6.17%,-14.7%
O=C(CC1CCCC1)NCCn1ccc(-c2ccncc2)n1,-3.35%,0%,5.83%,6.39%,-3.65%,3.23%,1.92%,13.7%,-5.29%,3.85%,1.38%
CC(C)CC1SCC(=O)Nc2c1cnn2-c1ccc(F)cc1 (stereo unspecified),-4.89%,6.67%,1.34%,3.64%,4.91%,-3.35%,2.03%,1.9%,6.35%,7.69%,-4.25%
